High-throughput results: PubChem, Broad Institute
T cruzi growth-1: blocks T. cruzi growth in NIH3T3 culture. T. cruzi beta-gal in NIH3T3, GalScreen luminescence, 90 h. inhibition, % at 8.34 µM. 77,000 tested, 5.9% active;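 active means mean inhibition above about 93%, with at least 55% of replicates each passing it, limit read from the data, passing the limit was not always enough; inconclusive means only one of those two conditions holds; inactive means neither condition holds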
C diff HTS: inhibitors of Clostridium difficile growth. Clostridium difficile clinical isolate growth, OD600, 24 h; active compounds read low. growth activity, negative = inhibition, % at 16 µg/mL (by protocol). 86,000 tested, 0.25% active. AID 1259249;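 active means mean growth activity at or below -80% and every replicate also at or below -80%; inconclusive means mean at or below -80% but some replicate above -80%; inactive means mean growth activity above -80%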;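 further: 0% = DMSO wells and -100% = levofloxacin 16 µg/mL wells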
T cruzi growth-2: Trypanosoma cruzi proliferation inhibition | shares compounds with T cruzi growth-1 | T. cruzi beta-gal in NIH3T3, GalScreen luminescence, 90 h | inhibition, % at 8.35 µM | 5,600 tested, 72% active;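 active means mean replicate inhibition above about 95% and at least 55% of replicates individually reaching it, limit read from the data; inconclusive means only one of the two criteria is met; inactive means neither criterion is met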
T cruzi growth-3: blocks T. cruzi growth in NIH3T3 host cells; inhibition, % at 2.09 µM; T. cruzi beta-gal in NIH3T3, GalScreen luminescence, 90 h; 5,600 tested, 21% active; shares compounds with T cruzi growth-1; AID 651740;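 active means mean inhibition above about 95%, with at least 55% of replicates also reaching it, limit read from the data; inconclusive means meets just one of the two conditions; inactive means meets neither condition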;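 further: plate controls were neutral control median for no effect and positive control median for full effect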
3T3 cytotox: cytotoxicity in mouse NIH/3T3 fibroblasts; shares compounds with T cruzi growth-1; 5,600 tested, 14% active; cytotoxicity (signal decrease), % at 8.35 µM; NIH/3T3 viability, CellTiter-Glo ATP luminescence, 90 h; AID 651742;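 active means mean signal decrease across replicates above about 35% based on untreated-well scatter, with enough replicates individually passing, limit read from the data; inconclusive means no rule stated though some were filed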;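 further: 0% = median of neutral control wells and 100% = median of positive control wells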
3T3 cytotox 2: kills mouse NIH/3T3 fibroblasts. 5,600 tested, 56% active. shares compounds with T cruzi growth-1. inhibition, % at 24.9 µM. AID 651744. NIH/3T3 viability, CellTiter-Glo ATP luminescence, 90 h;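 active means mean loss of cell viability signal at or above a set limit, and enough replicates individually reaching it; inconclusive means meets only the mean limit or only the replicate share; inactive means meets neither condition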;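 further: 0% = median of neutral control wells and 100% = median of positive control wells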
The depositor's hits bear a star; u = inconclusive; x = not tested or not shown. This excerpt belongs to a sample that is enriched for hits.

SMILES | T cruzi growth-1 | C diff HTS | T cruzi growth-2 | T cruzi growth-3 | 3T3 cytotox | 3T3 cytotox 2
COc1ccccc1S(=O)(=O)N[C@@H]1CC[C@@H](CC(=O)N2CCOCC2)O[C@@H]1CO | 2.2 | -0.4 | x | x | x | x
CN(C)CC(=O)N1[C@H](CO)[C@@H](c2ccc(C#CC3CCCC3)cc2)[C@@H]1C#N | 9.3 | 5.8 | x | x | x | x
CCNC(=O)C[C@@H]1CC[C@@H](NC(=O)C2CC2)[C@H](CO)O1 | 5.7 | x | x | x | x | x
C[C@@H]1CN([C@@H](C)CO)C(=O)c2cc(NS(=O)(=O)c3ccccc3)ccc2O[C@@H](C)CCCCO[C@H]1CN(C)Cc1ccccc1 | x | 0.8 | x | x | x | x
CCO[C@@H]1OC(C(=O)N2CCCC2)=C[C@H](c2ccccc2)[C@H]1CCCO | x | -1.2 | x | x | x | x
CCCC#Cc1ccc([C@@H]2[C@H](CO)N3CCCCN(Cc4cccnc4)C[C@@H]23)cc1 | 102.9* | -4.3 | 105.0* | 80.8 | 29.4 | 103.7*
O=C(CCN1CCCCC1)N[C@H]1CC[C@H](CCNS(=O)(=O)c2ccccc2)O[C@H]1CO | 31.8 | x | x | x | x | x
COc1cccc(S(=O)(=O)N[C@H]2CC[C@H](CCN)O[C@@H]2CO)c1 | 24.9 | x | x | x | x | x
COc1ccc(C#Cc2ccc([C@H]3[C@H](CO)N4CCCCN(C(=O)Nc5ccccc5)C[C@@H]34)cc2)cc1 | 71.6 | 1.6 | x | x | x | x
C[C@H](CO)N1C[C@H](C)[C@H](CN(C)C(=O)C2CCCCC2)OCCCC[C@H](C)Oc2ccc(NC(=O)Nc3ccc(C(F)(F)F)cc3)cc2C1=O | 99.9 | -1.2 | x | x | x | x
C[C@H](CO)N1C[C@H](C)[C@@H](CN(C)C(=O)c2cccc(F)c2)Oc2cc(C#CC3CC3)ccc2S1(=O)=O | x | -7.3 | x | x | x | x
COc1ccc(C#Cc2ccc([C@H]3[C@@H](CO)N4CCCCN(C(=O)Nc5ccc(F)cc5)C[C@@H]34)cc2)cc1 | 107.2* | -15.9 | 104.0* | 103.6* | 14.3 | 24.1
CCCNC(=O)N1[C@@H]2c3ccc(-c4ccccc4OC)c(=O)n3C[C@H]1[C@H](CO)[C@H]2C(=O)NCC | 106.6* | -2.4 | -8.6 | -1.9 | -7.8 | -6.0
O=C(Nc1ccccc1)N1C[C@H]2[C@@H](c3ccccc31)[C@H](CO)N2C(=O)c1cccnc1 | -27.2 | 3.2 | x | x | x | x
CC(C)NC(=O)Nc1ccc2c(c1)C(=O)N([C@H](C)CO)C[C@H](C)[C@H](CN(C)S(=O)(=O)c1ccc(Cl)cc1)OCCCC[C@H](C)O2 | 79.5 | -9.5 | x | x | x | x
C[C@@H]1CN([C@@H](C)CO)C(=O)c2cccc(NS(=O)(=O)c3ccccc3)c2O[C@H]1CN(C)CC1CCCCC1 | 69.1 | -0.5 | x | x | x | x
CCCNC(=O)N1C[C@H](C)[C@@H](OC)CN(C)C(=O)c2cc(NC(=O)CCC)ccc2OC[C@H]1C | 21.9 | x | x | x | x | x
COc1cccc(NC(=O)N(C)C[C@@H]2Oc3ncc(C4=CCCCC4)cc3C(=O)N([C@@H](C)CO)C[C@H]2C)c1 | 33.1 | -9.2 | x | x | x | x
Cc1noc(C)c1NC(=O)N(C)C[C@H]1Oc2ccc(NC(=O)C3CCCCC3)cc2C(=O)N([C@@H](C)CO)C[C@H]1C | -13.2 | 0.5 | x | x | x | x
C[C@H](CO)N1C[C@H](C)[C@@H](CN(C)Cc2ccccc2)Oc2ccc(NS(=O)(=O)c3ccc(F)cc3)cc2CC1=O | 109.3* | -0.1 | 96.3* | 44.4 | 3.1 | -0.3
COCC(=O)N(C)C[C@@H]1Oc2ncc(C#Cc3ccc(OC)cc3)cc2C(=O)N([C@@H](C)CO)C[C@@H]1C | -43.5 | 1.5 | x | x | x | x
O=C(Nc1ccccc1)N1CCCCN2[C@@H](CO)[C@H](c3ccc(-c4ccccc4F)cc3)[C@@H]2C1 | 65.8 | 54.2 | x | x | x | x
O=C(Nc1ccc(F)cc1)N1CCCCN2[C@H](C1)[C@H](c1ccc(-c3ccccc3F)cc1)[C@@H]2CO | u | 26.4 | 108.8* | 50.6 | 31.9 | 65.2*
COc1ccccc1S(=O)(=O)N(C)C[C@@H]1Oc2cc(/C=C/c3ccccc3)ccc2S(=O)(=O)N([C@@H](C)CO)C[C@@H]1C | 92.9 | 5.3 | x | x | x | x
CN(C)CC(=O)N[C@H]1CC[C@@H](CCn2cc(CN(C)C)nn2)O[C@@H]1CO | 17.0 | -4.3 | x | x | x | x
SMILES | T cruzi growth-1 | C diff HTS | T cruzi growth-2 | T cruzi growth-3 | 3T3 cytotox | 3T3 cytotox 2
C/C=C/c1ccc2c(c1)O[C@H](CN(C)Cc1ccncc1)[C@H](C)CN([C@H](C)CO)S2(=O)=O | 71.5 | -0.6 | x | x | x | x
CCCC#Cc1ccc([C@@H]2[C@@H](CO)N3CCCCN(Cc4cccnc4)C[C@H]23)cc1 | u | 6.8 | 101.6* | 35.5 | 7.5 | 81.9*
Cc1noc(C)c1S(=O)(=O)Nc1ccc2c(c1)C(=O)N([C@@H](C)CO)C[C@H](C)[C@@H](CN(C)C(=O)Nc1ccccc1)OCCCC[C@H](C)O2 | 30.8 | -1.2 | x | x | x | x
C[C@@H]1CN([C@@H](C)CO)S(=O)(=O)c2ccc(/C=C/c3ccccc3)cc2O[C@@H]1CN(C)C(=O)Nc1ccc(F)cc1 | 122.6* | -1.6 | 101.7* | 103.7* | 31.5 | 47.5*
CC(C)CC#Cc1ccc2c(c1)O[C@H](CN(C)C(=O)c1ccccc1F)[C@@H](C)CN([C@@H](C)CO)S2(=O)=O | 102.6* | 8.3 | 102.6* | u | 13.2 | 105.1*
OC[C@H]1[C@H](c2ccc(-c3cccc(F)c3)cc2)[C@H]2CN(CCC(F)(F)F)CCCCN21 | 87.9 | 28.5 | x | x | x | x
CN(C)CC(=O)N1[C@H](C#N)[C@@H](c2ccc(C#CC3CCCC3)cc2)[C@@H]1CO | u | -3.1 | 85.4 | 21.8 | 3.1 | 104.6*
C[C@@H]1CN([C@@H](C)CO)C(=O)c2cc(C#Cc3ccccc3)cnc2O[C@@H]1CN(C)C(=O)CCN1CCCCC1 | 33.9 | 3.8 | x | x | x | x
COc1ccc(S(=O)(=O)Nc2cccc3c2O[C@@H](CN(C)C(=O)Nc2c(C)noc2C)[C@@H](C)CN([C@H](C)CO)C3=O)cc1 | 87.9 | -5.8 | x | x | x | x
CO[C@@H]1CN(C)C(=O)c2ccc(NS(=O)(=O)c3ccc(C)cc3)cc2OC[C@@H](C)N(Cc2nccs2)C[C@@H]1C | 44.6 | x | x | x | x | x
C[C@@H]1CCCCO[C@@H](CN(C)CC2CCCCC2)[C@H](C)CN([C@@H](C)CO)C(=O)c2cc(NS(=O)(=O)c3ccc(Cl)cc3)ccc2O1 | 102.2* | 5.6 | 104.7* | 93.9 | 26.4 | 106.3*
C[C@@H]1CN([C@@H](C)CO)C(=O)c2cc(C#CCN(C)C)cnc2O[C@@H]1CN(C)Cc1ccc(C(=O)O)cc1 | 109.2* | 1.6 | u | 22.4 | -15.4 | 1.0
CO[C@@H]1CN(C)C(=O)c2ccc(NC(C)=O)cc2OC[C@@H](C)N(C(=O)c2ccccc2F)C[C@@H]1C | -19.9 | 2.2 | x | x | x | x
COc1cccc(S(=O)(=O)N2CCCCN3[C@H](C2)[C@H](c2ccc(-c4ccccc4)cc2)[C@@H]3CO)c1 | -12.1 | 7.3 | x | x | x | x
O=C(c1cccc(F)c1)N1CCCCN2[C@H](C1)[C@@H](c1ccc(/C=C/c3ccccc3)cc1)[C@@H]2CO | 111.1* | -5.6 | 92.5 | 83.2 | 53.7* | 39.1*
